# Data reported in the supplement of paper PMC5641865, “A screen for kinase inhibitors identifies antimicrobial imidazopyridine aminofurazans as specific inhibitors of the Listeria monocytogenes PASTA kinase PrkA” (The Journal of Biological Chemistry, 2017).
# ± gives the standard deviation of the averaged measurements.
# Test system: Listeria monocytogenes 10403S
# Test: growth inhibition relative to ceftriaxone-alone control; higher = stronger potentiation of ceftriaxone growth inhibition
# Conditions: 10 µM; ceftriaxone 1 ug/ml; 12 h
# 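Further: End-point A600 read in BHI broth at 37 °C with 2% DMSO, inhibition computed as (1 − OD with compound plus ceftriaxone ÷ OD with ceftriaxone only) × 100.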
row,Structure (SMILES),growth inhibition [%]
1,CS(=O)(=O)CCNCc1ccc(-c2ccc3ncnc(Nc4ccc(OCc5cccc(F)c5)c(C(F)(F)F)c4)c3c2)o1,-12.1 ± 6.9
2,CC(=O)NCc1cccc(C#Cc2cncnc2Nc2ccc(OCc3cccc(F)c3)c(Cl)c2)c1,-1.26 ± 2.3
3,Nc1nc(-c2ccccn2)c(-c2ccc3ncccc3n2)s1,0.104 ± 3
4,COc1cc(Nc2nccc(Nc3ccc4c(C)n[nH]c4c3)n2)cc(OC)c1OC,-7.71 ± 14
5,C[C@@H](Oc1cc(-n2cnc3ccc(CN4CCN(C)CC4)cc32)sc1C(N)=O)c1ccccc1C(F)(F)F,88.5 ± 8.4
6,COc1ccc(-c2cc(-c3c[nH]nc3-c3ccccn3)ccn2)cc1,3.1 ± 4.7
7,CCn1c(-c2nonc2N)nc2c(C#CC(C)(C)O)nc(OC[C@@H](N)c3ccccc3)cc21,71.3 ± 3.1
8,CCn1nnc2c(N3CCOCC3)nc(-c3ccc(NC(=O)Nc4ccc(C(=O)N5CCN(C)CC5)cc4)cc3)nc21,20.2 ± 19
9,Cc1ccc(NC(=O)c2ccnc(N3CCCC3)c2)cc1-c1ccc(C(=O)NCC2CC2)cc1,-0.943 ± 1.3
10,CCS(=O)(=O)c1ccc(OC)c(Nc2ncc(-c3ccccc3Cl)o2)c1,-2.57 ± 15
11,CCOc1nccc2c1nc(-c1nonc1N)n2CC,13.6 ± 0.53
12,C[C@@H](Oc1cc(-n2cnc3ccc(OC4CCN(C)CC4)cc32)sc1C(N)=O)c1ccccc1Cl,0.604 ± 2.5
13,Clc1ccc(Nc2nnc(Cc3ccncc3)c3ccccc23)cc1 [Vatalinib 2HCl (PTK787)],24.8 ± 20
14,CC(=O)Nc1cccc(C#Cc2cncnc2Nc2ccc(OCc3cccc(F)c3)c(Cl)c2)c1,-15 ± 2.5
15,CCn1c(-c2nonc2N)nc2c(C#CC(C)(C)O)nc(OCCNC)cc21,41.3 ± 18
